Experimental data reported in the supplement of paper PMC6522484.
± gives the standard deviation of the averaged measurements.

The molecules below were run on SW480 (assay: cell viability (CellTiter-Glo) relative to plate median (fraction of plate median); higher = more viable cells). Conditions: 5 µM; treatment time 24 h; reporter: 7TFP.
Procedure, shortened: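 Normalisation used webcellHTS2 in additive mode without log transformation, scaling each well's luminescence to the plate median. The luminescence was firefly luciferase or CellTiterGlo, read on a Tecan F500 from parallel plates of colorectal cancer cells stably transduced with lentiviral TCF/Wnt firefly luciferase reporters. Those cells had been given library compounds at a final 5 µM for 24 h, and two independent replicates were averaged.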

Structure (SMILES) | cell viability
Nc1nc(=O)c2[nH]c(=O)cnc2[nH]1 | 0.954 ± 0.018
CC#C[C@]1(O)CC[C@H]2[C@@H]3CCC4=CC(=O)CCC4=C3[C@@H](c3ccc(N(C)C)cc3)C[C@@]21C | 0.931 ± 0.042
CC1(C)C=Cc2cc3ccc(=O)oc3cc2O1 | 1.04 ± 0.042
CN(C)CCOc1ccc(/C(=C(/CCCl)c2ccccc2)c2ccccc2)cc1 | 0.977 ± 0.047
CC(C)(C)CC(C)(C)c1ccc(O)c(Cc2ccc(Cl)cc2Cl)c1 | 1.03 ± 0.014
CC(=O)N[C@@H](CS)C(=O)O | 0.993 ± 0.0042
Cn1c(=O)c2nc[nH]c2n(C)c1=O | 1.07 ± 0.035
CC(C)CC(NC(=O)OCC1c2ccccc2-c2ccccc21)C(=O)O (stereo in doubt) | 1.01 ± 0.021
C=C1C(=O)[C@]23[C@H](CC[C@@H]1[C@@H]2O)[C@]12CO[C@@]3(O)[C@H](O)[C@H]1C(C)(C)CC[C@@H]2O | 1.045 ± 0.0071
O=c1cc(CO)occ1O [Kojic acid (Biofocus)] | 0.994 ± 0.093
c1coc(CNc2ncnc3[nH]cnc23)c1 | 0.958 ± 0.04
CC(=O)O[C@H]1CC[C@]2(C)C(C[C@@H](OC(C)=O)[C@]3(C)C4=CC(=O)O[C@H](c5ccoc5)[C@@]4(C)CCC23)C1(C)C (stereo partly drawn) [3-DEOXO-3beta-ACETOXYDEOXYDIHYDROGEDUNIN] | 0.982 ± 0.04
NCCNCCNCCN | 1.01 ± 0.064
CCCc1nn(C)c2c(=O)[nH]c(-c3cc(S(=O)(=O)N4CCN(C)CC4)ccc3OCC)nc12 | 0.978 ± 0.013
Oc1c(Cl)cc(Cl)c2cccnc12 | 0.963 ± 0.033
CC(C)CCC[C@@H](C)[C@H]1CC[C@H]2[C@@H]3CC(=O)[C@H]4C[C@@H](O)CC[C@]4(C)[C@H]3CC[C@]12C [5alpha-CHOLESTAN-3beta-OL-6-ONE] | 1.015 ± 0.0071
C[C@H](N)[C@H](O)c1cccc(O)c1 | 1.06 ± 0.035
CC(C(=O)O)c1cccc(Oc2ccccc2)c1 (stereo not given) | 0.988 ± 0.06
Clc1ccc(CSC(Cn2ccnc2)c2ccc(Cl)cc2Cl)cc1 (stereo not given) | 0.954 ± 0.11
CC(=O)O[C@]1(C(C)=O)CC[C@H]2[C@@H]3C=C(Cl)C4=CC(=O)[C@@H]5C[C@@H]5[C@]4(C)[C@H]3CC[C@@]21C | 0.948 ± 0.0028

Structure (SMILES) | cell viability
CC(=O)OC1CCC2(C)C(=CCC3C2CCC2(C)C(C(C)CCCC(C)C)CCC32)C1 (stereo not given) | 0.964 ± 0.051
CCC(=O)C1(C)OC1C(C)CC(C)C1OC(=O)CC2(O)CC=C(C)C(O2)/C(C)=C/CCCC(OC2CC(OC(N)=O)C(O)C(C)O2)/C=C/C(C)C(O)C1C (stereo not given) [Irumamycin] | 1 ± 0.025
CC(=O)O[C@@H]1CC2C(C)(CC[C@H](O)C2(C)C)C2CC[C@]3(C)C(=CC(=O)O[C@H]3c3ccoc3)C21C (stereo partly drawn) [3beta-HYDROXYDEOXODIHYDRODEOXYGEDUNIN] | 1.02 ± 0.028
CCCc1nc(C(C)(C)O)c(C(=O)OCc2oc(=O)oc2C)n1Cc1ccc(-c2ccccc2-c2nnn[nH]2)cc1 | 1.01 ± 0.047
CCOc1ccc(Cc2nccc3cc(OCC)c(OCC)cc23)cc1OCC | 0.921 ± 0.0071
Cc1ccc(Cl)c(Nc2ccccc2C(=O)O)c1Cl | 1 ± 0.052
C=C1CC[C@@H]2[C@](C)(CO)[C@H](O)CC[C@@]2(C)[C@@H]1C/C=C1/C(=O)OC[C@H]1O | 1.02 ± 0.014
C[C@@H]1O[C@@H](O[C@H]2[C@H](Oc3cc(O)c4c(c3)O[C@H](c3ccc(O)cc3)CC4=O)O[C@H](CO)[C@@H](O)[C@@H]2O)[C@H](O)[C@H](O)[C@H]1O | 0.975 ± 0.02
c1ccc2c(c1)CCCC2C1=NCCN1 (stereo not given) | 1.07 ± 0.05
CO/N=C(\C(=O)N[C@@H]1C(=O)N2C(C(=O)OC(C)OC(C)=O)=C(COC(N)=O)CS[C@H]12)c1ccco1 (stereo not given in full) | 0.9685 ± 0.005
CC1=CC(=O)CC(C)(C)C1(O)/C=C/C(C)=C\C(=O)O (mixture of isomers) [ABSCISIC ACID (cis,trans; )] | 1.03 ± 0.064
O=CN(O)CCCC(NC(=O)C(CO)NC(=O)C1COC(c2ccccc2O)=N1)C(=O)NCCC(=O)NC1CCCN(O)C1=O (stereo not given) [Oxachelin hydrate] | 1.02 ± 0.05
Cc1cc(/C=C/c2ccc3cc(N(C)C)ccc3[n+]2C)c(C)n1-c1ccccc1 | 0.852 ± 0.08
CC(C)c1cccc(=O)c(O)c1 | 1.1 ± 0.021
CCOC(=O)c1c(C)cc(OC)cc1O | 0.954 ± 0.066
CC1=C(/C=C/C(C)=C/C=C/C(C)=C/C=C/C=C(C)/C=C/C=C(C)/C=C/C2=C(C)C(=O)[C@@H](O)CC2(C)C)C(C)(C)C[C@H](O)C1=O | 1 ± 0.027
CC[C@H]1OC(=O)C[C@@H](O)[C@H](C)[C@@H](O[C@@H]2O[C@H](C)[C@@H](O[C@H]3C[C@@](C)(O)[C@@H](O)[C@H](C)O3)[C@H](N(C)C)[C@H]2O)[C@@H](CC=O)C[C@@H](C)C(=O)/C=C/C(C)=C/[C@@H]1CO[C@@H]1O[C@H](C)[C@@H](O)[C@@H](OC)[C@H]1OC | 1.07 ± 0.021
CC(C)C1NC(=O)C2CCCN2C1=O (single isomer, unassigned; isomere) [Cyclo(prolylvalyl) (Isomere)] | 0.958 ± 0.06
COc1c2c(c(O)c3c4c(c(C)cc13)C1OC3(C(OC)OC)OC1C(O[C@H]1C[C@@H](O)[C@@](O)(C(C)=O)[C@H](C)O1)(O4)C3(O)CO)C(=O)C(O)CC2O[C@H]1C[C@@](C)(O)[C@H](OC(C)=O)[C@H](C)O1 (stereo not given in full) [Trioxacarcin B] | 1.06
CO[C@@]12[C@H](COC(N)=O)C3=C(C(=O)C(C)=C(N)C3=O)N1C[C@@H]1N[C@@H]12 | 1.25 ± 0.021
